Experiment in all cases: NCI-60 one-dose screen, 48 h (100 = growth as untreated, 0 = no growth, -100 = all killed)
Holding throughout (details): 10 µM unless noted

In assay [1] the test system is NCI-H23 lung.
Assay [2] relates to NCI-H226 lung.
The test system of assay [3] is NCI-H322M lung.
In assay [4] the test system is HOP-62 NSCLC.
Assay [5] deals with NCI-H460 lung.
Assay [6] relates to HOP-92 NSCLC.
The test system of assay [7] is NCI-H522 lung.
In assay [8] the test system is A549/ATCC NSCLC.
Assay [9] deals with 786-0 renal.
Assay [10] deals with COLO 205 colon.
In assay [11] the test system is DU-145 prostate.
In assay [12] the test system is K-562 leukemia.
The test system of assay [13] is MALME-3M melanoma.
The subject of assay [14] is MDA-MB-231 breast.
In assay [15] the test system is RXF 393 renal.
The subject of assay [16] is SF-268 CNS.
The test system of assay [17] is SF-295 CNS.
The subject of assay [18] is SF-539 CNS.
The test system of assay [19] is UACC-257 melanoma.
In assay [20] the test system is M14 melanoma.

The panel holds about 83,000 compounds, 20% with a hit somewhere; the sample as a whole holds those more often.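 Assay: single dose, 48 h. Readout: percent growth (0 = no net growth; negative = cell death). Active: <10.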 A number with no mark means an inactive call. Active and inactive are the calls of the source.

For `Cc1ncc(C(=O)Nc2ccc(CN3CCN(C)CC3)c(C(F)(F)F)c2)cc1C#Cc1cnc(N)c2cnccc12`, the growth in [1] is 9.05% (active); in assay [2] it was 12.1%; in [3], 14.8%; in assay [4], -21.8% (active); in assay [5], -53.9% (active); in assay [6], 34.2%. In addition, the growth is -0.528% (active) in assay [7]; 13.3% in assay [8]; 14% in [9]; -27% (active) in [10]; 13.5% in assay [11]; 25.1% in assay [12]. Further, the growth was -26.1% (active) in assay [13]; -63.4% (active) in assay [14]; -34.3% (active) in assay [15]; 14.6% in [16]; 23.6% in [17]; -76.2% (active) in assay [18]. Further, the growth in [19] was -16.8% (active); in [20] it was -78.5% (active).
For the molecule `O=C(CCC(=O)c1nc2ncccc2[nH]1)NN1C(=O)CSC1c1ccc(Cl)cc1` (stereo not given), the growth was 91.4% in assay [1]; 95.9% in [2]; 93.5% in assay [3]; 93.9% in assay [4]; 102% in assay [5]; 111% in assay [6]. The growth is 83% in assay [7]; 97.3% in assay [8]; 101% in [9]; 116% in assay [10]; 103% in assay [11]; 98.2% in assay [12]. The growth was 93% in assay [13]; 98% in assay [14]; 103% in [15]; 91.2% in [16]; 108% in assay [17]; 103% in assay [18]. For the same molecule, the growth in assay [19] is 105%; in [20] it was 98%.
`CCCCn1sc(=O)n(Cc2ccc(CNC(=O)OCc3ccc4c(Cl)cc(Cl)c(O)c4n3)cc2)c1=O`: the growth in assay [1] is 75.3%; in assay [2], 73.2%; in assay [3], 61.5%; in [4], 40.4%; in assay [5] it was 26.5%; in assay [6], 74.5%. Further, the growth is 69.9% in assay [7]; 48.7% in assay [8]; 67.9% in assay [9]; 98.1% in [10]; 58.5% in assay [11]; 42.9% in assay [12]. Also, the growth was 73% in assay [13]; 84.4% in assay [14]; 74.3% in assay [15]; 67.1% in assay [16]; 34.5% in assay [17]; 78% in assay [18]. The growth in assay [19] is 97.6%; in assay [20], 60.7%.
As to `CN(CCC#N)c1ccc(/C=C2\NC(=O)NC2=O)cc1`, the growth in [1] was 89.5%; in [2], 96.7%; in assay [3], 103%; in [4], 99.3%; in [5], 98.4%; in [6] it was 79.2%. The growth in assay [7] was 38.7%; in assay [8], 111%; in assay [9], 88%; in [10], 95.8%; in assay [11] it was 124%; in assay [12], 107%. Further, the growth in [13] was 113%; in [14], 101%; in assay [15] it was 113%; in [16], 117%; in assay [17], 112%; in [18], 91.3%. Also, the values for the growth in assay [19] and in assay [20] were 93.4% and 96.4%, respectively.
As for `CCN(CC)CCOc1ccc(Nc2ncc3cc(-c4ccc(O)cc4)c(=O)n(C)c3n2)cc1`, the growth in assay [1] is 69.8%; in assay [2], 43.8%; in [3] it was 47.7%; in assay [4] it was 49.9%; in assay [5], 78.9%; in [6] it was 76.6%. In addition, the growth in [7] is 27.3%; in [8], 49%; in [9], -76.5% (active); in assay [10], 38.4%; in [11], 85.5%; in assay [12], -53.5% (active). Moreover, the growth in assay [13] is -43.8% (active); in [14], 43.1%; in assay [15], -5.94% (active); in assay [16], 45%; in [17], 98.5%; in assay [18], -1.13% (active). Moreover, the growth in [19] was 66.6%; in [20] it was 57.5%.
In the case of `COc1cc(C(=O)c2c(N)ncn2-c2ccccc2)cc(OC)c1OC`, the growth in assay [1] is 101%; in [2], 84%; in assay [3] it was 104%; in assay [4] it was 77.1%; in assay [5], 106%; in [6], 96.2%. The growth in assay [7] was 50.5%; in [8] it was 106%; in [9], 88.7%; in assay [10], 97.4%; in [11], 100%; in assay [12], 76.4%. Besides, the growth is 106% in assay [13]; 103% in assay [14]; 86.8% in assay [15]; 101% in assay [16]; 91% in assay [17]; 87% in assay [18]. For the same molecule, the values for the growth in assay [19] and in assay [20] were 109% and 96.1%, respectively.

These data come from PubChem BioAssay (NCI).
